# From PubChem BioAssay (NCATS)
# Inconclusive results are not listed. A call without a number means that no potency is given here. The source made the active and inactive calls. Unless noted, the call rests on the fitted dose curve.
# Key:
# [1] = qHTS for Inhibitors of the Functional Ribonucleoprotein Complex (vRNP) of Lassa (LASV) Arenavirus: LASV Primary Screen - GLuc reporter signal (AID 1347082; calls by dose curve; tested in HEK293 reporter line; further: nearly all actives have a fitted effect of over 60% in size)
# [2] = qHTS for Inhibitors of the Functional Ribonucleoprotein Complex (vRNP) of Lassa (LASV) Arenavirus: Viability assay - alamar blue signal for LASV Primary Screen (AID 1347083; calls by dose curve; tested in HEK293 reporter line; further: nearly all actives have a fitted effect of over 80% in size)
# [3] = qHTS for Inhibitors of the Functional Ribonucleoprotein Complex (vRNP) of Lymphocytic Choriomeningitis Arenaviruses (LCMV): Viability assay - alamar blue signal for LCMV Primary Screen (AID 1347085; calls by dose curve; tested in HEK293 reporter line; further: nearly all actives have a fitted effect of over 80% in size)
# [4] = target: Nucleoprotein (Lymphocytic choriomeningitis virus (strain Armstrong)) (UniProt P09992); test: qHTS for Inhibitors of the Functional Ribonucleoprotein Complex (vRNP) of Lymphocytic Choriomeningitis Arenaviruses (LCMV): LCMV Primary Screen - GLuc reporter signal (AID 1347086); further: nearly all actives have a fitted effect of over 70% in size
# [5] = system: Zika virus NS2B-NS3 protease; test: Primary screen GU AMC qHTS for Zika virus inhibitors (AID 1347154; active means well fitted curve in the direction sought with a large enough effect; an effect the other way counts as inactive or inconclusive; further: nearly all actives have a fitted effect of over 70% in size)
# In short: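 Unlinked Zika NS2B hydrophilic domain/NS3 protease domain noncovalent complex (25 nM final) in 10 mM Tris-HCl pH 8.0, 0.01% Tween 20, with AMC peptide substrate. Fluorescence (ex 340, em 450 nm) change over 15 min, room temperature; percent inhibition fitted to 4-parameter Hill equation.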
# [6] = Primary qHTS for small molecule stabilizers of the endoplasmic reticulum resident proteome: Secreted ER Calcium Modulated Protein (SERCaMP) assay (AID 1508630; active means well fitted curve in the direction sought with a large enough effect; an effect the other way counts as inactive or inconclusive)
# In short: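 GLuc-SERCaMP-expressing SH-SY5Y cells, pretreated 16 h with compound, are challenged with thapsigargin to empty ER calcium stores; after 4 h, coelenterazine is added directly to the medium and luminescence is imaged.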
# [7] = Primary qHTS for inhibitors of SARS-S pseudo-typed particle cell entry (AID 1479145); further: nearly all actives have a fitted effect of over 45% in size
# [8] = Primary qHTS for Huh7 cytotoxicity: counterscreen for inhibitors of MERS-S pseudotyped particle cell entry (AID 1479147); conditions: outcome: dose series up to 57.1 µM unless noted
# [9] = Primary qHTS for inhibitors of MERS-S pseudo-typed particle cell entry (AID 1479149); further: nearly all actives have a fitted effect of over 60% in size
# [10] = Primary qHTS for Vero E6 cytotoxicity: counterscreen for inhibitors of SARS-S pseudo-typed particle cell entry (AID 1479150); conditions: outcome: dose series up to 57.1 µM unless noted
# [11] = Cytotoxicity counterscreen for inhibitors of SARS-CoV-2 cell entry (AID 1645845); further: nearly all actives have a fitted effect of over 50% in size
# In short: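 Expi293F/hACE2 cells seeded overnight; cpd pin-transferred in DMSO, 1 h preincubation, + media, 48 h 37 C 5% CO2; ATPLite 1step luminescence; normalized to cells and no cells.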
# [12] = Primary qHTS to identify inhibitors of SARS-CoV-2 cell entry (AID 1645846); conditions: activity change, negative = inhibition: at 57.1 µM (top of the series) unless noted; further: nearly all actives have a fitted effect of over 45% in size
# In short: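 HEK293-ACE2 (Expi293F, stable hACE2), 1500 cells/well, o/n 37C; cpd 23 nL pin, 1 h; MLV-PP w/ SARS-CoV-2-S (Wuhan-Hu-1, Δ19 C-term); 48 h 37C; Bright-Glo luminescence; normalized vs S-PP and bald PP.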
# [13] = Inducers of the Endoplasmic Reticulum Stress Response (ERSR) in human glioma: Validation (AID 504836; active means well fitted curve in the direction sought with a large enough effect; an effect the other way counts as inactive or inconclusive)
# In short: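 Stably transfected U87-MG human glioma cells carrying a GRP78-based luminescent sensor were seeded at 1000 cells/well, pin-dosed with compounds and incubated 16 h. Luciferase reagent was then added, and end-point luminescence was read after 10 min at room temperature.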
# Sequence of Nucleoprotein (Lymphocytic choriomeningitis virus (strain Armstrong)) (P09992 whole entry, looked up): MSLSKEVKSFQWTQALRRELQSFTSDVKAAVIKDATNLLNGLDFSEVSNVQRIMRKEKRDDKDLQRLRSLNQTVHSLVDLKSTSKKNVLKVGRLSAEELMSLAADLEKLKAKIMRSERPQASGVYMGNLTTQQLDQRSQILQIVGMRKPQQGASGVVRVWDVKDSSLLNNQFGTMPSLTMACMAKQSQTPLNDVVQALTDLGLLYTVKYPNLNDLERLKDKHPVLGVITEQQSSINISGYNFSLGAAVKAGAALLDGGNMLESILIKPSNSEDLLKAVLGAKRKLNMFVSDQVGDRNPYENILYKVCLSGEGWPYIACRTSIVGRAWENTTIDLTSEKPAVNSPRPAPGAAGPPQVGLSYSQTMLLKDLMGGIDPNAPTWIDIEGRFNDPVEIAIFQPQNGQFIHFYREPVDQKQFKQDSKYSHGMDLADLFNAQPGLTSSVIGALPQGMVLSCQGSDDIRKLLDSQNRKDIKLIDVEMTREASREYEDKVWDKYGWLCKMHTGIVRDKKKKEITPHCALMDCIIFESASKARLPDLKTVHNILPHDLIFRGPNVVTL
structure (smiles),measurement,setting,value
CC1=C(O)C(=O)[C@@H]2O[C@@H]2C1=O,Potency,[1],inactive
same,Potency,[2],inactive
same,Potency,[3],inactive
same,Potency,[4],inactive
same,Potency,[5],inactive
same,Potency,[6],inactive
CC/C=C\CCCCO,Potency,[1],inactive
same,Potency,[2],inactive
same,Potency,[3],inactive
same,Potency,[4],inactive
COc1ccc2[nH]c3c(c2c1)CCNC3C (stereo not given),Potency,[1],inactive
same,Potency,[2],inactive
same,Potency,[3],inactive
same,Potency,[4],inactive
same,Potency,[5],inactive
same,Potency,[6],inactive
C[C@H]1CC[C@@H]2N(C1)C[C@H]1[C@@H]3C[C@H]4[C@@H](CC(=O)[C@H]5C[C@@H](O)CC[C@@]54C)[C@@H]3CC[C@H]1[C@]2(C)O,Potency,[1],inactive
same,Potency,[2],inactive
same,Potency,[3],inactive
same,Potency,[4],inactive
same,Potency,[5],inactive
same,Potency,[6],inactive
CN1CCCCC1c1cccnc1 (stereo not given),Potency,[1],inactive
same,Potency,[2],inactive
same,Potency,[3],inactive
same,Potency,[4],inactive
same,Potency,[5],inactive
same,Potency,[6],inactive
CN(CCCC(=O)c1cccnc1)N=O,Potency,[1],inactive
same,Potency,[2],inactive
same,Potency,[3],inactive
same,Potency,[4],inactive
same,Potency,[5],inactive
same,Potency,[6],inactive
CC1(C)Oc2ccc3ccc(=O)oc3c2C[C@H]1O[C@@H]1O[C@H](CO)[C@@H](O)[C@H](O)[C@H]1O,Potency,[1],inactive
same,Potency,[2],inactive
same,Potency,[3],inactive
same,Potency,[4],inactive
COc1ccc(CCN)cc1,Potency,[1],inactive
same,Potency,[2],inactive
same,Potency,[3],inactive
same,Potency,[4],inactive
same,Potency,[5],inactive
same,Potency,[6],inactive
CCCCCCCCCC(=O)O,Potency,[1],inactive
same,Potency,[2],inactive
same,Potency,[3],inactive
same,Potency,[4],inactive
same,Potency,[7],inactive
same,outcome,[8],inactive
same,Potency,[9],inactive
same,outcome,[10],inactive
same,Potency,[11],inactive
same,Potency,[12],inactive
CO/N=C(\C(=O)N[C@@H]1C(=O)N2C(C(=O)O)=C(COC(C)=O)CS[C@H]12)c1csc(N)n1,outcome,[13],inactive
same,Potency,[1],inactive
same,Potency,[2],inactive
same,Potency,[3],inactive
same,Potency,[4],inactive
same,Potency,[7],inactive
same,outcome,[8],inactive
same,Potency,[9],inactive
same,outcome,[10],inactive
same,Potency,[11],inactive
same,Potency,[12],inactive
C[C@]12CCC(=O)C[C@@H]1CC[C@@H]1[C@@H]2CC[C@]2(C)C=CC[C@@H]12,Potency,[1],inactive
same,Potency,[2],inactive
same,Potency,[3],inactive
same,Potency,[4],inactive
same,Potency,[7],inactive
same,outcome,[8],inactive
same,Potency,[9],inactive
same,outcome,[10],inactive
same,Potency,[11],inactive
same,"activity change, negative = inhibition",[12],-21.9%
